This note sets out measurements from PubChem BioAssay (NCI).

A short description of assay [1]: NCI Yeast Anticancer Drug Screen. Data for the rad50 strain (AID 155).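 Note: 0% = growth of vehicle-only cultures of the same strain.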 The conditions noted are these: S. cerevisiae rad50 strain growth inhibition, stronger effect = higher value. In short, it runs like this: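 Growth of the mutant yeast was measured after compound exposure and referenced to vehicle-treated cultures.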
Assay [2] is described as follows: NCI Yeast Anticancer Drug Screen. Data for the mec2-1 strain (AID 157). To be noted: S. cerevisiae mec2-1 strain, stronger effect = higher value. An outline of the steps: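 Mutant yeast (mec2-1) grown with compound; growth inhibition relative to vehicle control reported.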
The nature of assay [3]: NCI Yeast Anticancer Drug Screen. Data for the sgs1 mgt1 strain (AID 161).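 Note: 0% = growth of cultures given vehicle only.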 To be noted: S. cerevisiae sgs1 mgt1 strain, stronger effect = higher value. An outline of the steps:
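This yeast growth screen uses a strain with defined DNA-repair lesions; compound-treated growth is compared with vehicle-treated growth.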

Assay [4] can be described thus: NCI Yeast Anticancer Drug Screen. Data for the cln2 rad14 strain (AID 165).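 Note: 0% = growth equal to vehicle treated cultures.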 To be noted: S. cerevisiae cln2 rad14 strain, stronger effect = higher value. An outline of the steps: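 Readout is yeast growth inhibition versus vehicle-treated controls, using a strain with cln2 and rad14 alterations exposed to compound.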
Assay [5] in a line: NCI Yeast Anticancer Drug Screen. Data for the bub3 strain (AID 167). The conditions noted are these: S. cerevisiae bub3 mutant strain, stronger effect = higher value. An outline of the steps: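 Whole-cell yeast assay. The mutant strain was incubated with compounds, and growth inhibition was determined by comparison with vehicle-treated cells.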
Assay [6] can be described thus: NCI Yeast Anticancer Drug Screen. Data for the mlh1 rad18 strain (AID 175). The conditions noted are these: S. cerevisiae mlh1 rad18 strain growth inhibition, stronger effect = higher value. In short, it runs like this: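 Genetically defined yeast (DNA repair-deficient) exposed to compounds; growth inhibition determined relative to vehicle.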
Where [7] appears, read: at 5.0 µM (retest, dose inferred, filed as 0.5).
[8] abbreviates: at 50.0 µM (retest, dose inferred, filed as 5.0).

Values joined by “and” are separate entries in the source; they are usually repeats but may differ in a detail not shown here. Equal values may be shown once. The panel holds about 79,000 compounds, 15% with a hit somewhere; the sample as a whole holds those more often. The source holds several records for some structures; these can differ, active in one and inactive in another. Active and inactive are the calls of the source. Cut-off read from the data, not from the text of the source: active = growth inhibition above about 70%; inactive = the rest.

As to `CC(C)(C)CC(C)(C)c1ccc(OCCO)cc1`, the growth inhibition in assay [1] (setting [7]) was -2% (inactive); in assay [1] (setting [8]), 98% (active); in assay [1] (at 50.0 µM), -22.7% (inactive) and 99.6% (active); in assay [2] (setting [7]) it was -16% (inactive); in assay [2] (setting [8]), 99% (active); in assay [2] (at 50.0 µM) it was -11.3% (inactive) and 99.5% (active). The growth inhibition is -6% (inactive) in assay [3] (setting [7]); 97% (active) in assay [3] (setting [8]); 25.9% (inactive) and 99.5% (active) in assay [3] (at 50.0 µM); -13% (inactive) in assay [4] (setting [7]); 99% (active) in assay [4] (setting [8]); -49.5% (inactive) and 99.3% (active) in assay [4] (at 50.0 µM). For the same compound, the growth inhibition is -21% (inactive) in assay [5] (setting [7]); 99% (active) in assay [5] (setting [8]); -40.5% (inactive) and 99.5% (active) in assay [5] (at 50.0 µM); -5% (inactive) in assay [6] (setting [7]); 99% (active) in assay [6] (setting [8]); -27.9% (inactive) and 99.5% (active) in assay [6] (at 50.0 µM).
Take `Cc1cc2c(C(C)C)c(O)c(O)c(C=Nc3ccccc3S)c2c(O)c1-c1c(C)cc2c(C(C)C)c(O)c(O)c(C=Nc3ccccc3S)c2c1O`: the growth inhibition in assay [1] (setting [7]) is -3% (inactive); in assay [1] (setting [8]), 53% (inactive); in assay [1] (at 50.0 µM), 36.2% (inactive); in assay [2] (setting [7]), -12% (inactive); in assay [2] (setting [8]), 28% (inactive); in assay [2] (at 50.0 µM), 55% (inactive). The growth inhibition is -4% (inactive) in assay [3] (setting [7]); 4% (inactive) in assay [3] (setting [8]); 57.3% (inactive) in assay [3] (at 50.0 µM); -9% (inactive) in assay [4] (setting [7]); 16% (inactive) in assay [4] (setting [8]); 44.6% (inactive) in assay [4] (at 50.0 µM). The growth inhibition in assay [5] (setting [7]) was -8% (inactive); in assay [5] (setting [8]), 45% (inactive); in assay [5] (at 50.0 µM), 39.5% (inactive); in assay [6] (setting [7]) it was -5% (inactive); in assay [6] (setting [8]), 66% (inactive); in assay [6] (at 50.0 µM), 53.5% (inactive).
With `O=C(O)COc1ccc(OCC(=O)O)cc1`, the growth inhibition in assay [1] (setting [7]) was 3% (inactive); in assay [1] (setting [8]) it was 42% (inactive); in assay [1] (at 50.0 µM) it was -11.4% (inactive) and 55.8% (inactive); in assay [2] (setting [7]) it was -3% (inactive); in assay [2] (setting [8]), -2% (inactive); in assay [2] (at 50.0 µM), -5.05% (inactive) and -20.9% (inactive). Besides, the growth inhibition in assay [3] (setting [7]) was -1% (inactive); in assay [3] (setting [8]), 1% (inactive); in assay [3] (at 50.0 µM), -11.5% (inactive); in assay [4] (setting [7]), 1% (inactive); in assay [4] (setting [8]), -5% (inactive); in assay [4] (at 50.0 µM), -68.3% (inactive). Further, the growth inhibition is 1% (inactive) in assay [5] (setting [7]); 4% (inactive) in assay [5] (setting [8]); -4.55% (inactive) in assay [5] (at 50.0 µM); -3% (inactive) in assay [6] (setting [7]); 1% (inactive) in assay [6] (setting [8]); 0.9% (inactive) and 18.2% (inactive) in assay [6] (at 50.0 µM).
In the case of `CNC(=O)OCCN1c2ccccc2Sc2ccccc21`, the growth inhibition was -22% (inactive) in assay [1] (setting [7]); 93% (active) in assay [1] (setting [8]); 89.5% (active) in assay [1] (at 50.0 µM); -9% (inactive) in assay [2] (setting [7]); 68% (inactive) in assay [2] (setting [8]); 92% (active) in assay [2] (at 50.0 µM). The growth inhibition in assay [3] (setting [7]) is 8% (inactive); in assay [3] (setting [8]), 91% (active); in assay [3] (at 50.0 µM), 93.3% (active); in assay [4] (setting [7]), -1% (inactive); in assay [4] (setting [8]) it was 82% (active); in assay [4] (at 50.0 µM), 90.3% (active). Further, the growth inhibition in assay [5] (setting [7]) was 0% (inactive); in assay [5] (setting [8]), 95% (active); in assay [5] (at 50.0 µM), 92% (active); in assay [6] (setting [7]), -9% (inactive); in assay [6] (setting [8]), 92% (active); in assay [6] (at 50.0 µM), 91.5% (active).
Turning to `O=C1C=C(c2c(O)ccc3ccccc23)c2ccccc2C1=O`, the growth inhibition in assay [1] (setting [7]) is 48% (inactive) and 29% (inactive); in assay [1] (setting [8]) it was 98% (active); in assay [1] (at 50.0 µM), 98.9% (active) and 85.8% (active); in assay [2] (setting [7]), 73% (active) and 21% (inactive); in assay [2] (setting [8]), 99% (active) and 98% (active); in assay [2] (at 50.0 µM), 98.8% (active) and 85% (active). Further, the growth inhibition in assay [3] (setting [7]) is 80% (active) and 40% (inactive); in assay [3] (setting [8]), 98% (active); in assay [3] (at 50.0 µM) it was 84.8% (active) and 89.8% (active); in assay [4] (setting [7]), 59% (inactive) and 36% (inactive); in assay [4] (setting [8]), 99% (active) and 98% (active); in assay [4] (at 50.0 µM), 98.7% (active) and 89.3% (active). In addition, the growth inhibition in assay [5] (setting [7]) was 46% (inactive) and 40% (inactive); in assay [5] (setting [8]), 99% (active) and 97% (active); in assay [5] (at 50.0 µM), 98.7% (active) and 90.3% (active); in assay [6] (setting [7]), 94% (active) and 73% (active); in assay [6] (setting [8]), 98% (active) and 97% (active); in assay [6] (at 50.0 µM), 98.7% (active) and 90.2% (active).
With `Nc1nc(-c2ccccn2)cc2ccccc12`, the growth inhibition is 5% (inactive) in assay [1] (setting [7]); 63% (inactive) in assay [1] (setting [8]); -2.25% (inactive) in assay [1] (at 50.0 µM); 25% (inactive) in assay [2] (setting [7]); 76% (active) in assay [2] (setting [8]); -11.2% (inactive) in assay [2] (at 50.0 µM). The growth inhibition in assay [3] (setting [7]) was 22% (inactive); in assay [3] (setting [8]) it was 77% (active); in assay [3] (at 50.0 µM) it was 4.35% (inactive); in assay [4] (setting [7]), 21% (inactive); in assay [4] (setting [8]), 62% (inactive); in assay [4] (at 50.0 µM), 4.4% (inactive). The growth inhibition in assay [5] (setting [7]) is 1% (inactive); in assay [5] (setting [8]), 61% (inactive); in assay [5] (at 50.0 µM), 7.35% (inactive); in assay [6] (setting [7]), 29% (inactive); in assay [6] (setting [8]), 85% (active); in assay [6] (at 50.0 µM), 11.1% (inactive).
As for `CN1CCN(CCCN2c3ccccc3Sc3ccc(C(F)(F)F)cc32)CC1`, the growth inhibition is -13% (inactive) and -1% (inactive) in assay [1] (setting [7]); 98% (active) and 94% (active) in assay [1] (setting [8]); 98.8% (active) and 83.9% (active) in assay [1] (at 50.0 µM); -9% (inactive) and -29% (inactive) in assay [2] (setting [7]); 98% (active) and 70% (active) in assay [2] (setting [8]); 99.2% (active) and 83.9% (active) in assay [2] (at 50.0 µM). Also, the growth inhibition is -7% (inactive) and 0% (inactive) in assay [3] (setting [7]); 95% (active) and 73% (active) in assay [3] (setting [8]); 99.2% (active) and 84.9% (active) in assay [3] (at 50.0 µM); -31% (inactive) and 3% (inactive) in assay [4] (setting [7]); 84% (active) and 78% (active) in assay [4] (setting [8]); 98% (active) and 84.7% (active) in assay [4] (at 50.0 µM). The growth inhibition is -13% (inactive) and -27% (inactive) in assay [5] (setting [7]); 98% (active) and 95% (active) in assay [5] (setting [8]); 99.2% (active) and 86.2% (active) in assay [5] (at 50.0 µM); -8% (inactive) and -9% (inactive) in assay [6] (setting [7]); 99% (active) and 96% (active) in assay [6] (setting [8]); 99.6% (active) in assay [6] (at 50.0 µM).
